Shown are actives, neighbours in structure and some others; about 2.3% of the full set was active somewhere.
SENP8 block-1: SENP8 (human) protease inhibition; Q96LD8; recombinant SENP8, Nedd8 substrate fluorescence; inhibition, % at 20 µM; 0.64% of 360,000 active; AID 602440; in the data active = inhibition mostly above about 40%, no sharp cut-off; inactive = mostly below about 27%
Target sequence (Q96LD8 whole entry, looked up): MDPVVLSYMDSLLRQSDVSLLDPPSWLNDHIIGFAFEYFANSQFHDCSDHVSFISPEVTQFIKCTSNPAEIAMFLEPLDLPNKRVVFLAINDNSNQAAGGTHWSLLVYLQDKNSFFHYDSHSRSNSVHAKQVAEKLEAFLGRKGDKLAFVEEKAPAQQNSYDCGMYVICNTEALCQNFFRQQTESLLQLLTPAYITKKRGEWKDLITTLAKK
SENP8 block-2: SENP8 protease inhibition | Q96LD8 | purified SENP8, Z-RLRGG-aminoluciferin cleavage, luminescence | inhibition, % at 10 µM | 1.2% of 330,000 active; in the data active = inhibition above about 50%
SENP7 block: SENP7 protease inhibition; inhibition, % at 5 µM; Q9BQF6; 1.5% of 330,000 active; recombinant SENP7, Z-RLRGG-aminoluciferin luminescence, 40 min;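 active = inhibition above about 50% at the single test dose, limit read from the data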;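 note: plate controls were DMSO with enzyme for no effect and no enzyme buffer wells for full effect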
Target sequence (Q9BQF6 706-1050 limits assumed): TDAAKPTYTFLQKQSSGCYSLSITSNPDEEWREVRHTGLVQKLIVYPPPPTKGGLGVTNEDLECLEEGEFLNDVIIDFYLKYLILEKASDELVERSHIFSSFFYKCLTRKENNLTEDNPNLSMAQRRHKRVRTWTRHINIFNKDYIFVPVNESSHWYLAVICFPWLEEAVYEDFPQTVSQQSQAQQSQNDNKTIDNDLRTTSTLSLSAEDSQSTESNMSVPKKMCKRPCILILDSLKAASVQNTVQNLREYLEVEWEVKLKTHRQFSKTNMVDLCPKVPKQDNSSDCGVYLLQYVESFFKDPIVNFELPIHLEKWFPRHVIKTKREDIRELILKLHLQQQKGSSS
HSP90 refold inh: blocks HSP90-mediated luciferase refolding in reticulocyte lysate; Rabbit reticulocyte lysate, luciferase refolding luminescence, 3 h; inhibition, % at 5.6 µM; 0.91% of 290,000 active;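 active = inhibition above the screen-wide mean plus 3 SD, computed separately per campaign, cut at about 16% in these data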;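 note: 0% = DMSO wells and 100% = 60 µM geldanamycin wells; inhibitors lower the luminescence because luciferase stays unfolded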
SENP6 block: inhibitors of human SENP6 protease | AID 2599 | Q9GZR1 | inhibition, % at 10 µM | Recombinant SENP6 catalytic domain, aminoluciferin luminescence | 1.8% of 330,000 active;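 active = inhibition above about 50% at the single tested dose, limit read from the data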;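 note: plate controls were DMSO wells with enzyme for no effect and DMSO wells lacking enzyme for full effect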
LGR2 inh: Drosophila LGR2 receptor signaling inhibition; HEK293 LGR2, CRE-luciferase, bursicon-stimulated, 4 h; inhibition, % at 9.99 µM; 0.35% of 380,000 active; AID 720647;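 active = drop in luminescence signal, shown as inhibition above about 50% in the replicate tests, limit read from the data, passing the limit was not always enough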;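 note: agonist challenge used bursicon conditioned medium at about half maximal strength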
SENP8 inh conf: SENP8 (human) inhibition, single concentration confirmation; 15% of 1,400 active; purified SENP8, Nedd8-AMC/pro-Nedd8 cleavage fluorescence, 30 min; shares compounds with SENP8 block-1; inhibition, % at 25 µM; in the data active = inhibition mostly above about 39%, no sharp cut-off; inactive = mostly below about 34%
Active calls of the source: *; x = not tested or not shown.

SMILES	SENP8 block-1	SENP8 block-2	SENP7 block	HSP90 refold inh	SENP6 block	LGR2 inh	SENP8 inh conf
CC(C)(C)c1cc(C(=O)NNc2cccc(Cl)c2)n(Cc2ccccc2)n1	42.9*	-4.0	-6.4	1.4	-8.3	-13.2	20.0
COCC(=O)N1CC2(CN(Cc3nccs3)C2)c2c(n(C)c3cc(OC)ccc23)[C@@H]1CO	x	x	x	x	x	-47.2	x
CC1(O)c2ccccc2C(=O)N1Cc1ccccc1 (stereo not drawn)	6.1	3.4	3.0	1.7	-3.7	x	x
COc1ccc(-c2ccnc(-c3ccc(O)cc3)n2)cc1	4.2	-2.2	4.8	-1.8	8.4	-24.7	x
N#Cc1ccc(N2Cc3ccccc3C2=NC(=O)c2cccnc2Cl)cc1	-17.7	-0.8	10.7	-1.9	27.0	x	x
COc1ccc(C(=O)Nc2nnc(-c3ccccc3)s2)cc1	-117.7	-7.0	9.6	-1.4	-16.3	-26.7	x
c1ccc(-c2noc(-c3ccno3)n2)nc1	28.6	-4.7	7.3	-1.6	-17.1	-14.9	x
CO[C@@H]1CN(C)C(=O)c2ccc(NC(=O)C3CC3)cc2OC[C@H](C)N(Cc2ccccc2)C[C@H]1C	x	x	x	x	x	20.0	x
CCCN(C)C[C@@H]1Oc2ncc(-c3cccc(C(=O)N(C)C)c3)cc2C(=O)N([C@@H](C)CO)C[C@@H]1C	x	x	x	x	x	4.2	x
C[C@@H]1CN([C@@H](C)CO)C(=O)c2cc(NC(=O)Nc3ccc(C(F)(F)F)cc3)ccc2O[C@@H]1CN(C)Cc1ccc(-c2ccccc2)cc1	x	x	x	x	x	-4.8	x
Cc1ccc(NC(=O)c2nnn(-c3ccc4c(c3)OCCO4)c2N)cc1	1.3	-13.0	-11.3	-5.6	-12.7	-58.2	x
Cc1noc(C)c1S(=O)(=O)N(C)C[C@H]1Oc2c(NC(=O)C3CCOCC3)cccc2C(=O)N([C@H](C)CO)C[C@H]1C	x	x	x	x	x	-4.8	x
COCC#Cc1cnc2c(c1)C(=O)N([C@H](C)CO)C[C@@H](C)[C@H](CN(C)S(C)(=O)=O)O2	x	x	x	x	x	14.3	x
CCc1nc(SCC(=O)N2CCCc3ccccc32)c2oc3ccccc3c2n1	46.3*	1.7	5.9	-3.8	-4.0	x	6.7
CC(C)C(=O)Nc1ccc2c(c1)C(=O)N(C)[C@@H]1CC[C@@H](CC(=O)O)O[C@H]1CO2	x	x	x	x	x	-1.7	x
C[C@H](CO)N1C[C@H](C)[C@H](CN(C)Cc2ccccc2)Oc2cc(C#CCN(C)C)ccc2S1(=O)=O	x	x	x	x	x	-7.8	x
CC(C)NC(=O)Nc1ccc2c(c1)C(=O)N([C@H](C)CO)C[C@H](C)[C@H](CN(C)C(=O)CCCN(C)C)OCCCC[C@H](C)O2	x	x	x	x	x	-13.0	x
CC(=O)c1c(O)cc(O)c(C(C)=O)c1O	44.6*	-2.4	2.5	x	0.8	x	19.8
CNC(=O)c1[nH]nc2c1CCc1cc(OC)ccc1-2	22.0	-2.6	7.6	7.4	-39.5	-20.5	x
CCN(CC)CCn1c(OC)cc(=O)[nH]c1=O	42.8*	0.3	5.6	0.5	-7.9	x	7.5
CC(C)OC(=O)CSc1nnc(-c2ccccn2)n1-c1ccccc1	45.0*	-4.2	-4.6	2.7	-17.0	x	12.2
C[C@@H]1CN([C@H](C)CO)C(=O)c2cc(NS(=O)(=O)c3cccs3)ccc2O[C@@H]1CN(C)S(=O)(=O)c1cccs1	x	x	x	x	x	-7.8	x
COc1ccccc1/C=C1/C(=O)N(c2ccc([N+](=O)[O-])cc2)N=C1C	23.3	25.6	20.5	3.4	27.1	-6.4	x
C[C@@H]1CN([C@@H](C)CO)C(=O)c2cccc(N(C)C)c2O[C@@H]1CN(C)C(=O)Nc1ccccc1	x	x	x	x	x	7.2	x
O=C(Nc1ccc(F)cc1)Nc1ccc2c(c1)CCC2	0.3	-10.2	30.5	-3.9	-9.5	-62.2	x
SMILES	SENP8 block-1	SENP8 block-2	SENP7 block	HSP90 refold inh	SENP6 block	LGR2 inh	SENP8 inh conf
Cc1noc(C)c1S(=O)(=O)Nc1ccc2c(c1)C(=O)N([C@@H](C)CO)C[C@@H](C)[C@H](CN(C)C)OCCCC[C@@H](C)O2	x	x	x	x	x	5.8	x
CC1C=NC(S(=O)(=O)N2CC[C@@H]3[C@@H](CO)N(C)c4ccc(-c5cccc(F)c5)cc4[C@@H]32)=N1 (stereo partly drawn)	x	x	x	x	x	-7.1	x
O=C(OCc1ccc(Cl)c(Cl)c1)c1cnccn1	44.7*	-17.4	0.7	0.9	9.1	x	-9.0
CCCN1C[C@@H](C)[C@@H](OC)CN(C)C(=O)c2ccc(NC(=O)C3CCC3)cc2OC[C@H]1C	x	x	x	x	x	-3.8	x
Brc1ccc(-c2nc(-c3cccnc3)no2)o1	-99.0	-17.9	26.2	-4.9	39.2	x	x
C[C@@H]1CN([C@H](C)CO)C(=O)c2cccc(NS(=O)(=O)c3cn(C)cn3)c2O[C@@H]1CN(C)S(=O)(=O)c1cccs1	x	x	x	x	x	-5.7	x
CCOc1ccc(/C=C/C(=O)Nc2ccc(OC)cc2[N+](=O)[O-])cc1	40.7*	-0.2	5.5	1.1	-7.3	x	4.6
COC(=O)c1ccc(NC(=O)C2CCCN2S(=O)(=O)c2ccc(OC)cc2)cc1 (stereo not drawn)	40.8*	4.1	1.5	-2.3	-4.4	x	15.6
COc1ccccc1OCCNC(=O)c1cc(F)c(F)cc1Cl	41.1*	-2.5	-1.6	0.1	6.0	x	13.7
CN(C)S(=O)(=O)c1ccc(C(=O)Nc2ccc3c(c2)CCC3)cc1	9.8	9.5	2.0	-6.0	-1.4	-68.0	x
O=C(c1ccc(Cl)cc1)N1CCN(c2ccc([N+](=O)[O-])c(NCc3cccnc3)c2)CC1	45.8*	5.0	-3.2	1.7	-8.7	x	18.4
O=C(c1ccccc1)c1ccccc1	61.2*	-4.5	1.4	x	-0.4	x	6.8
C(=N\NC(=Nc1ccccc1)c1ccccn1)/c1ccccn1	39.8*	3.8	-0.4	-1.1	-0.2	13.1	3.1
COc1ccc(S(=O)(=O)N2C[C@H](O)COC[C@H]3O[C@H](CC(=O)NCCCN(C)C)CC[C@@H]32)cc1	x	x	x	x	x	-21.3	x
COC(=O)c1sc(NC(=O)c2ccc([N+](=O)[O-])o2)c(C#N)c1C	42.1*	-1.4	11.1	-1.4	2.8	0.2	11.7
COc1ccc2c3c(n(C)c2c1)[C@H](CO)N(C(=O)CC1CC1)CC31CN(C(=O)CC2CC2)C1	x	x	x	x	x	3.3	x
O=[N+]([O-])c1cc(Cl)ccc1NCCNS(=O)(=O)c1ccccc1	42.6*	6.6	-0.5	2.7	4.8	-0.4	17.0
CC(C)N(Cc1cnn(C)c1)Cc1nc(Cc2ccccc2Cl)no1	47.0*	-3.1	8.0	4.1	-4.6	3.1	1.8
O=C(Cn1cc([N+](=O)[O-])cn1)Nc1ccc(Cn2cc(Br)cn2)cc1	40.1*	-12.2	-6.2	-2.1	-12.1	-0.5	4.7
CN1CCN(c2cc(-c3cc(O)c4ncccc4c3)ccn2)CC1	52.4*	-2.4	3.8	x	-5.8	7.8	47.5*
CCOC(=O)c1cc([N+](=O)[O-])cc([N+](=O)[O-])c1Sc1ncnc2nc[nH]c12	63.3*	x	x	x	x	-8.8	34.4

Source: PubChem BioAssay (several laboratories)
